Inhibition data for 54 compounds are collected here from PubChem BioAssay AID372 (MTDP, 2006).

The campaign covered roughly 100,000 compounds. About 770 (0.77%) were called active. The sample holds actives, similar compounds and a random draw of the others, so the mix is not that of the screen. No stated cut-off is given here; in the data, active means inhibition above about 50%; inactive means the rest.

For the test, the target named is Gag-Pol polyprotein (Human immunodeficiency virus type 1 group M subtype B (isolate HXB2)) (UniProt P04585). The test can be described thus: RNase H inhibition, HIV 1 Gag Pol polyprotein, FRET biochemical assay, screening (AID 372). The settings on record: HIV-1 RT RNase H, FRET RNA/DNA substrate fluorescence; at 10 µM; active compounds read high.
Usually inhibition stands for the relative decrease from the control value, in per cent. As to `NC(=O)c1c(N)sc2c1CCCCCC2`, the inhibition is 20% (inactive). To `CC1=C(C(=O)OCCc2ccccc2)C(c2ccccc2Br)C2=C(CC(c3ccccc3)CC2=O)N1` (centres undefined) belongs 26% (inactive); to `CC(=O)n1ccc(C(=O)Nc2ccc(Cl)c(Cl)c2)n1`, 2% (inactive). For `CCOc1cccc(N2C(=O)/C(=C/c3ccc(I)o3)C(=O)NC2=S)c1`, the inhibition was 39% (inactive).

With `O=S(=O)(c1cc(Cl)ccc1Cl)n1ccnc1`, the inhibition is 0% (inactive).

Turning to `CC(=O)Oc1ccc(/C=C2/N=C(c3cccc([N+](=O)[O-])c3)OC2=O)cc1`, the inhibition is 14% (inactive). Take `O=C(N/N=C/c1cc(Cl)cc([N+](=O)[O-])c1O)/C(=C/C=C/c1ccccc1)NC(=O)c1ccccc1`: the inhibition was 19% (inactive).

For `Cc1cccc(N2C(=O)c3ccc(-c4nc5ccccc5c(=O)o4)cc3C2=O)c1`, the inhibition was 37% (inactive). Regarding `Cc1c(Cl)cccc1-c1ccc(C(=O)Nc2ccc3oc(-c4cccnc4)nc3c2)o1`, the inhibition is 42% (inactive). For `CCc1ccc(C2Nc3ccc4ccccc4c3C3=C2C(=O)CC(C)(C)C3)cc1` (centres undefined), the inhibition was 19% (inactive).

Take `Cc1ccc2oc(-c3ccc(NC(=O)c4ccc(Br)cc4)cc3)nc2c1`: the inhibition was 55% (active). In the case of `Ic1cccc(-c2nc(-c3cccnc3)no2)c1`, the inhibition is 55% (active). As for `CCCC(=O)Nc1c(C)ccc2nsnc12`, the inhibition is 0% (inactive). On to `NC(=O)Cn1cc(/C=C2/C(=O)NC(=O)N(Cc3ccco3)C2=O)c2ccccc21`, for which the inhibition is 0% (inactive).

For the compound `O=C(NCCO)C(=O)Nc1ccc(Oc2ccccc2)cc1`, the inhibition is 6% (inactive).

Turning to `Cc1ccc2nc(-c3ccc(NC(=O)/C=C/c4cccc([N+](=O)[O-])c4)cc3)oc2c1`, the inhibition is 54% (active). Regarding `COc1ccc(CC(=O)Nc2ccc(Cl)cc2C)cc1OC`, the inhibition was 0% (inactive). `O=C(Nc1nccs1)c1ccc(N2C(=O)c3ccc([N+](=O)[O-])cc3C2=O)cc1`: the inhibition was 31% (inactive). As for `O=C(Nc1ccc2oc(-c3ccc(F)cc3)nc2c1)c1ccc(Cl)c([N+](=O)[O-])c1`, the figure is 11% (inactive).

Take `O=C1NC(=S)N(c2ccccc2)C(=O)/C1=C/c1cccn1-c1ccc(Cl)cc1`: the inhibition was 52% (active).

Turning to `Cc1cc(C)cc(N2C(=O)NC(=O)/C(=C\c3c(C)n(C)c4ccccc34)C2=O)c1`, the inhibition was 12% (inactive). As for `Cc1ccccc1C(=O)Nc1ccc2c(c1)C(=O)c1ccccc1C2=O`, the figure is 18% (inactive); as for `Clc1ccc(COc2ccc(/C=N/n3cnnc3)cc2)c(Cl)c1`, 3% (inactive). On to `COc1ccccc1NC(=O)C(=O)NCc1ccc(C)cc1`, for which the inhibition was 57% (active). As for `Cc1ccc2c(c1)N(C(=O)c1ccccc1Br)C(C)(C)c1ssc(=S)c1-2`, the figure is 33% (inactive); as for `O=C(O)c1cccc(-c2ccc(/C=C3\SC(=S)N(c4ccc([N+](=O)[O-])cc4)C3=O)o2)c1`, 12% (inactive); as for `NS(=O)(=O)c1ccc2c(c1)C1C=CCC1C(c1ccc([N+](=O)[O-])cc1)N2` (centres undefined), 19% (inactive). As for `Cc1n[nH]c(C)c1Sc1ccc(Br)cc1`, the figure is 50% (active). On to `COc1ccccc1CC(=O)Nc1ccc(Br)cc1`, for which the inhibition is 38% (inactive). As for `Cc1cccc(-c2nc3cc(NC(=O)c4sc5ccccc5c4Cl)ccc3o2)c1`, the inhibition was 37% (inactive). As for `Cc1ccccc1-c1nc2ccccc2c(=O)n1/N=C/c1c[nH]c2ccccc12`, the figure is 10% (inactive).

Take `CCC(C(=O)Nc1nc(-c2ccccc2)c(C)s1)c1ccccc1` (centres undefined): the inhibition is 10% (inactive).

Turning to `O=C1c2ccccc2NC(c2ccccc2O)N1c1ccc(Cl)cc1` (centres undefined), the inhibition is 12% (inactive). As for `CC(C(=O)O)n1c(O)c(/C=C2/C=Nc3ccccc32)sc1=S` (centres undefined), the inhibition was 4% (inactive). Consider `Cc1ccccc1N1C(=O)c2cccnc2C1=O`, for which the inhibition was 22% (inactive). Regarding `COc1cc(-c2nc3ccccn3c2/N=C/c2cccc([N+](=O)[O-])c2)ccc1O`, the inhibition was 17% (inactive).

For the compound `CC1=C(C(=O)OCc2ccccc2)C(c2ccccc2Br)C2=C(CC(c3ccccc3)CC2=O)N1` (centres undefined), the inhibition was 32% (inactive).

Regarding `O=S(=O)(Nc1cccc(C(F)(F)F)c1)c1ccc(F)cc1`, the inhibition is 0% (inactive). `CC(C)COc1ccc(C(=O)Nc2ccc(-c3nc4ccccc4o3)cc2)cc1`: the inhibition was 64% (active).

On to `O=C(O)c1ccc(-c2cc(Cl)ccc2Cl)o1`, for which the inhibition is 0% (inactive). As to `O=C(/C=C/c1ccc(-c2cc(Cl)cc(Cl)c2)o1)c1ccccc1`, the inhibition was 51% (active). To `COc1ccc(-n2nc3ccc(NC(=O)c4ccc(OC)c([N+](=O)[O-])c4)cc3n2)cc1` belongs 3% (inactive); to `CC(=O)C(=Nc1ccc(C)cc1C)NNc1cc(C(N)=O)c(Cl)cc1Cl`, 70% (active). To `COc1cc(C)cc2oc(=O)c(Cc3ccccc3)c(C)c12` belongs 22% (inactive). As for `Oc1c(C=Nc2cccc3nsnc23)cc(Br)c2ccccc12`, the inhibition was 5% (inactive). Take `CCc1ccc(C(=O)CSC2=C(C#N)C(c3ccc(Br)cc3)C(C(C)=O)=C(C)N2)cc1` (centres undefined): the inhibition was 26% (inactive). In the case of `OCCNc1nc(-c2ccccc2Cl)nc2ccccc12`, the inhibition is 0% (inactive).

In the case of `Cc1ccccc1-c1nc2cc(NC(=O)c3ccc(C)c([N+](=O)[O-])c3)ccc2o1`, the inhibition was 41% (inactive).

As for `COc1ccc(Cc2noc(-c3ccccc3Cl)n2)cc1OC`, the inhibition is 23% (inactive). Regarding `COc1ccc(/C=C2\SC(=S)N(C3CCCCC3)C2=O)cc1O`, the inhibition was 5% (inactive). Consider `CSc1nnc2c(n1)[nH]c1c(C)cccc12`, for which the inhibition is 10% (inactive). As for `O=C(O)c1ccc(N/N=C/c2ccccc2C(F)(F)F)cc1`, the inhibition was 6% (inactive). To `Cc1ccc(NC(=O)C(=O)NCc2ccc3c(c2)OCO3)cc1` belongs 4% (inactive); to `C/C(=N\NC(=O)c1cc(C2CC2)[nH]n1)c1ccc(C)cc1`, 8% (inactive).
